Experimental data taken from PubChem BioAssay AID624305 (National Center for Advancing Translational Sciences (NCATS), 2012).
Results filed as inconclusive are left out. Unmarked numbers belong to inactive results. The source made the active and inactive calls. Calls follow the shape of the dose curve; as a rule, active = well fitted activation curve with a large enough effect; inconclusive = small, poorly fitted or top-dose-only effect; inactive = no such curve, though single readings can be large or run the other way.

Assay: qHTS assay for re-activators of p53 using a Luc reporter: Hit Validation; also: nearly all actives have a fitted effect of over 75% in size; as to activation: 0% is about no effect
Details: p53-responsive luciferase reporter cells, luminescence, H1299 line expressing heat-sensitive Ala138Val p53; series mostly up to 46.1 µM; activation: at the top concentration
In short: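 Hit confirmation with a 1:5 dilution series, at 37 deg C for 24 hrs, in H1299 cells co-expressing temperature-sensitive p53-A138V and p53-responsive luciferase. Nocodazole served as control; luminescence read after 10 min with detection reagent.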
Potency is read from the fitted curve at half-maximal effect.

| Structure (SMILES) | activation [%] | Potency |
| --- | --- | --- |
| COCCN(Cc1cn[nH]c1-c1ccc2cc(OC)ccc2c1)C(C)C | 31.8 | – |
| O=C(Nc1ccc(NC(=O)C2CCCCC2)cn1)c1ccco1 | – | 2.59 µM (active) |
| O=C(Nc1ncc(Cc2ccccc2)s1)c1cccs1 | – | 2.59 µM (active) |
| O=c1cc(-c2ccc3c(c2)OCCO3)oc2ccc(Cl)cc12 | – | 0.82 µM (active) |
| CCC(Sc1nc2ccccc2c(=O)n1CCN1CCOCC1)C(=O)NCc1cccnc1 (configuration not stated) | -24.5 | – |
| COc1ccccc1C(=O)O/N=C(\N)c1ccccc1Cl | -84.4 | – |
| O=C(O)CCCC(=O)NCCc1ccncc1 | -83.3 | – |
| Cc1nc2ccccc2nc(C)c1=NOCc1ccccc1Cl | 4.17 | – |
| CSC1=NCCN1C(=O)c1ccc(Br)o1 | -91.1 | – |
| Cc1c(/C(O)=C2/C(=O)C(=O)N(CCN3CCOCC3)C2c2cccs2)cnn1-c1ccccc1 (configuration not stated) | – | 8.2 µM (active) |
| CCN(CC(=O)NCc1cccs1)c1ccc(S(=O)(=O)N2CCOCC2)cn1 | -24.5 | – |
| COc1cccc(/C=C2\Oc3ccc(O)cc3C2=O)c1O | -18.8 | – |
| COc1ccc2oc(C(=O)Nc3nc(C)cs3)c(C)c2c1 | – | 1.84 µM (active) |
| Cc1cccc(-n2c(C)cc(/C=N\NC(=O)c3cccs3)c2C)c1 | – | 1.16 µM (active) |
| CCN1CCc2c(sc(NC(=O)c3ccc(S(=O)(=O)N4CCCC4)cc3)c2C(=O)NC)C1 | 8.85 | – |
| Cc1cc(C(c2nnnn2Cc2ccccc2)N2CCOCC2)c(C)n1-c1ccc2c(c1)OCO2 (configuration not stated) | 4.17 | – |
| COc1cccc(-c2cn3nc4c(nc3n2)CCCC4)c1 | – | 0.116 µM (active) |
| COc1ccc(CCC(=O)NC(C)C2CCCO2)cc1 (configuration not stated) | -26 | – |
| Cc1ccc2cc3cc(C(=O)N4CCCCCC4)oc3nc2c1 | – | 10.3 µM (active) |

| Structure (SMILES) | activation [%] | Potency |
| --- | --- | --- |
| COc1ccc(CC(=O)Nc2ccc(C(=O)Nc3ccccc3C(=O)O)cc2)cc1OC | 3.12 | – |
| Cc1cnc(C(=O)OCC(=O)c2csc(N3CCCCC3)n2)cn1 | 25 | – |
| COc1ccccc1C(=O)CC(=O)c1ccccc1 | 2.08 | – |
| C=C[C@@H]1c2cc(C)ccc2N(S(=O)(=O)c2ccc(C)cc2)[C@H](c2ccccc2C(F)(F)F)C1(C#N)C#N | -29.7 | – |
| Cc1nc2cc(-c3ccccc3)nn2c(N)c1-c1ccccc1 | – | 0.411 µM (active) |
| Cc1cccc(C(=O)OCC(=O)N2CCCCCC2)c1O | – | 5.17 µM (active) |
| COc1cc(NC(=O)C(C)C)ccc1NC(=O)c1ccco1 | – | 7.31 µM (active) |
| O=C(CCCN1C(=O)/C(=C/c2ccco2)SC1=S)Nc1ccccc1 | 36.5 | – |
| CN(C)c1ccc(CNC2CC(C)(C)NC(C)(C)C2)cc1 | 25 | – |
| CC1CC1C(=O)Nc1nc2ccc(S(C)(=O)=O)cc2s1 (configuration not stated) | 37.5 | – |
| Cc1ccccc1C(=O)Nc1ccc(Br)cn1 | – | 3.66 µM (active) |
| C(=N\Nc1nc2ccccc2s1)/c1ccc2c(c1)OCO2 | – | 2.59 µM (active) |
| Cc1ccc(NC(=O)/C=C/c2ccc([N+](=O)[O-])s2)c(C)c1 | – | 2.91 µM (active) |
| Nc1nc(-c2ccc([N+](=O)[O-])cc2)cs1 | 20.3 | – |
| CS(=O)(=O)N1CCC(C(=O)Nc2cc(Cl)c(Cl)cc2Cl)CC1 | -4.17 | – |
| COCCSc1ccccc1C(=O)Nc1cc(C)ccn1 | 20.8 | – |
| CN1CCN(C(=O)CCCN2C(=O)/C(=C/c3ccc(Cl)cc3)SC2=S)CC1 | – | 9.2 µM (active) |
| CC(C)CC(NC(=O)C1CCC(=O)N1)C(=O)NC(CC(C)C)C(=O)N1CCCC1C(N)=O (configuration not stated) | -19.8 | – |
